# Assay outcomes deposited in PubChem by several laboratories.
# AHR act = AHR activators, primary screen, cell-based, luminescence, luciferase reporter, human. actives 2.5% (n = 320,000). AID 2796, 2010. Aryl hydrocarbon receptor (Homo sapiens), P35869. AHR-responsive luciferase reporter cells. activation, % at 5 µM; in the data active = activation above about 47%
# GAA850 FXN act = FXN promoter activators, primary screen, cell-based, luciferase luminescence, HEK293 lucGAA850; HEK293 lucGAA850 FXN promoter luciferase reporter, 24 h; percent of 10 µM SAHA response; activation, % at 6 µM; actives 0.56% (n = 360,000); AID 540364, 2011;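 active = activation above the average of all compounds screened plus 3 SD, cutoff fixed separately per campaign, cut at about 7.5% in these data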
# HSP90 inh = HSP90 inhibitors, primary screen, cell lysate, luminescence. actives 0.91% (n = 290,000). Rabbit reticulocyte lysate, luciferase refolding luminescence, 3 h. inhibition, % at 5.6 µM. AID 1789, 2009;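 active = inhibition above the screen-wide mean plus 3 SD, computed separately per campaign, cut at about 16% in these data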;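 also: inhibitors lower the luminescence because luciferase stays unfolded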
# HSF1 inhib = HSF1 inhibitors in luciferase reporter cells, primary screen, cell-based, NIH3T3, luminescence. NIH3T3-HGL HSE-luciferase, MG132-induced, luminescence 8 h; stronger effect = lower value. activity change, negative = inhibition, % at 7.5 µM (by protocol). actives 0.77% (n = 300,000). AID 2098, 2009;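 active = more than half of replicate wells show activity change below -50%, luminescence cut by over half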;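 also: luciferase reports HSF-1 transcriptional activity via heat shock element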
# HSF1 activator = HSF-1 activators, primary screen, NIH3T3-HGL cells, MG132 stress, luminescence, single point | activation, % at 9 µM | actives 1.7% (n = 300,000) | AID 504408, 2011 | NIH3T3-HGL HSF-1 luciferase reporter, 8 h; 100% = twice DMSO control signal;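 active = mean replicate activation of at least 50% with a set share of replicates each reaching 50%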
# DAX1 inh = DAX1 (NR0B1) inhibitors, primary screen, cell-based, HEK293, Gal4-DAX1, luciferase luminescence; Nuclear receptor subfamily 0 group B member 1 (Homo sapiens), P51843; HEK293 Gal4-DAX1 luciferase reporter; inhibition, % at 6.75 µM; actives 0.99% (n = 340,000); AID 504766, 2011;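 active = inhibition above the mean over all tested compounds plus 3 SD, cut at about 4.2% in these data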;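 also: inhibition shows as a rise in luminescence from relieved DAX1 repression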
# AHR act confirm = AHR activators, confirmation, cell-based, luminescence, luciferase reporter, human; activation, % at 9 µM; actives 87% (n = 2,300); AID 2845, 2010; shares compounds with AHR act; human cells, AHR-responsive luciferase reporter; in the data active = activation above about 49%;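 also: HepG2 hepatoma cells carrying a DRE-driven firefly luciferase reporter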
# PXR counter = human PXR activators, counter-screen for AHR activator project, cell-based, luciferase luminescence; shares compounds with AHR act; cell-based PXR reporter; activation, % at 11.6 µM; actives 88% (n = 2,300); in the data active = activation above about 11%;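 also: human hepatoma DPX-2 cells expressing full-length human PXR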
# Target sequence (O75469 whole entry, looked up): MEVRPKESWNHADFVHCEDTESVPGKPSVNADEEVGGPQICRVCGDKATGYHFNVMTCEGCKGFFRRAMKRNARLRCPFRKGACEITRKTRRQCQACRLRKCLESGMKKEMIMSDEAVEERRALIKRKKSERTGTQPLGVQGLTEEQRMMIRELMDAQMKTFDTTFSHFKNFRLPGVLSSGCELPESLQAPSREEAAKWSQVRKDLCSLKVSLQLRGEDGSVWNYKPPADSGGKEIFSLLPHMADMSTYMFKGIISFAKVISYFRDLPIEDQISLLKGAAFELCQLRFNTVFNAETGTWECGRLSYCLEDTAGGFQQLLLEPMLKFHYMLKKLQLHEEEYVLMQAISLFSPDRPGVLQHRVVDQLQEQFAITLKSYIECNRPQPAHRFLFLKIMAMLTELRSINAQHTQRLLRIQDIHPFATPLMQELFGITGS
# Hits are given with their value; - = inactive; ? = inconclusive; . = not tested or not shown. Rows were chosen to be rich in hits. Some 5.9% of all compounds tested hit in one or more screens of this group.
SMILES,AHR act,GAA850 FXN act,HSP90 inh,HSF1 inhib,HSF1 activator,DAX1 inh,AHR act confirm,PXR counter
Cc1ccc2nc(SCC(=O)NCC3CCCO3)c(C#N)cc2c1 (stereo not given),-,-,-,-,-,-,.,.
COc1c(F)cccc1C1=CC(=O)C[C@H](c2ccc3c(c2)OCO3)C1,101,-,.,.,.,-,76,66
O=C(Nc1ccccc1C(=O)Nc1ccc(Cl)cc1)c1cccnc1,85.9,-,-,-,-,-,55.7,31.4
C=CCNC(=O)CCC(=O)NNc1nc2ccccc2c2nc(-c3ccccc3)nn12,100.0,-,-,-,-,-,60.6,12.6
COc1ccc(NC(=O)CC2Nc3ccccc3NC2=O)c([N+](=O)[O-])c1 (stereo not given),-,-,-,-,-,-,.,.
Cc1ccc(-c2[nH]c(-c3ccccc3)nc2SCC(=O)NCC2CCCO2)cc1 (stereo not given),93,-,-,-,-,-,91,110
Cc1cccc(NC(=O)NC2CC(=O)N(c3ccc4c(c3)OCCO4)C2)n1 (stereo not given),-,-,-,-,-,-,.,.
O=C(Nc1cccc(-c2csc(Nc3ccc(Cl)cc3)n2)c1)c1ccccc1,93,-,.,-,-,-,95,22
COc1cc(NC(=O)c2ccccc2)c(OC)cc1NC(=O)CN1CCCCC1,83,-,-,-,-,-,96,23
COc1ccc(CCN2CC(C(=O)Nc3cc(F)ccc3F)CC2=O)cc1OC (stereo not given),-,-,.,-,-,-,.,.
CC1Sc2ccc(C#N)cc2N(Cc2cccc(C(F)(F)F)c2)C1=O (stereo not given),.,-,.,.,.,.,.,.
C[C@H](CO)N1C[C@H](C)[C@@H](CN(C)S(=O)(=O)c2ccc3ccccc3c2)OCc2cnnn2CCCC1=O,.,-,.,.,.,-,.,.
O=C1CC(Sc2nnc(-c3ccccc3)o2)C(=O)N1c1ccccc1 (stereo not given),-,-,-,?,-,-,.,.
COc1ccc(/C=N/Nc2nc3ccccc3[nH]2)cc1OC,111,-,-,-,369,-,86,.
CC(=O)Nc1ccc(C(=O)N2CCCC(c3cc(C(=O)Nc4ccccc4Cl)no3)C2)cc1 (stereo not given),.,-,.,.,.,.,.,.
O=C(N/N=C/C=C/c1ccccc1[N+](=O)[O-])c1ccncc1,-,-,-,-,-,-,.,.
COc1ccc(S(=O)(=O)Nc2ccc3c(c2)C(=O)N([C@@H](C)CO)C[C@H](C)[C@H](CN(C)CC2CC2)O3)cc1,-,-,.,.,.,-,.,.
Cc1ccc(OCCOc2ccc(Br)cc2/C=N\NC(N)=O)cc1,92,-,-,-,-,-,-,-
Cc1ccc2nc(NC(=O)COC(=O)c3ccncc3)sc2c1,-,-,-,-,-,-,.,.
CC(=O)NCc1ccc(-c2csc(NC(=O)CCc3nc4ccccc4c(=O)[nH]3)n2)s1,-,-,.,.,.,-,.,.
Clc1cccc(Nc2ncnc3c2cnn3-c2ccccc2)c1,-,-,.,-,-,-,.,.
COc1ccc(/C=N/Nc2nc(N)cc(Cl)n2)cc1OC,89,-,-,-,-,-,72,16
CCOc1cccc(C(=O)Nc2ccc3[nH]ncc3c2)c1,92.8,-,-,-,-,-,-,22.9
Cc1cccc(/C=N/NC(=O)c2ccc(F)cc2)n1,-,-,-,-,-,-,.,.
CCOc1ccc(-c2c(C(=O)N/N=C(\C)c3cccnc3)nnn2-c2nonc2N)cc1,91,-,-,-,-,-,94,33
SMILES,AHR act,GAA850 FXN act,HSP90 inh,HSF1 inhib,HSF1 activator,DAX1 inh,AHR act confirm,PXR counter
OCCCc1nc2n(n1)C(c1cccs1)C=C(c1ccc(Br)cc1)N2 (stereo not given),-,.,-,-,-,.,.,.
Cc1cc2c(C)nc(-c3ccccc3)nc2o1,116.4,-,-,-,-,-,159.5,39.4
Cn1cc(/C=C2/SC(=O)N(c3ccccc3)C2=O)c2ccccc21,101,-,-,-,-,-,87,17
CCCCNc1c(-c2ccc(-c3cccc(Cl)c3)cc2)nc2ccc(Cl)cn12,79,-,.,.,.,-,-,14
CCOC(=O)N1CCC(NC(=O)CSCc2nc(-c3ccc(OCC)cc3)oc2C)CC1,-,-,-,-,-,-,.,.
Nc1ccc(N=Nc2ccccc2)c2cccnc12,94,-,-,-,82,-,84,12
CC(=O)N1CC=C2C(C#N)=C(N)C(C#N)(C#N)C(CCc3ccccc3)C2C1 (stereo not given),80.2,-,-,-,-,-,73.4,23.6
O=C(/C=C\c1cccs1)c1c(O)ccc2ccc(=O)oc12,84.8,-,-,-,-,-,97.0,.
Cc1ccc(C(=O)Nc2ccc3c(c2)OCO3)cc1S(=O)(=O)N1CCCC1,82,-,-,-,-,-,70,218
S=c1nc(-c2ccccc2)c(-c2ccccc2)n[nH]1,-,-,-,-,-,-,.,.
Cc1ccc(C(=O)Nc2ccc3c(c2)OCO3)cc1Cl,94,-,-,-,-,4.8,118,38
c1ccc(-c2nnc(-c3ccco3)o2)cc1,-,-,-,-,-,-,.,.
COc1ccccc1C(=O)NC(=S)/C=C1/N(C)c2ccccc2C1(C)C,81.4,-,-,-,-,-,-,100.4
O=C(Nc1ccc(Cl)c(-c2nc3ccccc3[nH]2)c1)c1ccc2c(c1)OCO2,86,-,-,-,-,-,93,19
O=c1ccoc2ccccc12,.,-,.,.,.,.,.,.
CCCS(=O)(=O)c1nc(S(=O)(=O)c2ccc(C)cc2)c(N2CCCC2)s1,-,-,-,-,-,-,.,.
O=C(COC(=O)CC1CCCC1)Nc1cc2c(cc1Cl)C(=O)c1ccccc1C2=O,117.4,-,-,-,-,-,139.3,16.5
O=[N+]([O-])c1cc(S(=O)(=O)NC2=NCCCCC2)ccc1NCC1CCCCC1,-,-,-,-,-,-,.,.
NC1=NC(=Nc2ccc(Br)cc2)c2ccccc21,88,-,-,-,-,-,-,15
Cc1c(C(=O)N2CCCCC2)c(S(=O)(=O)N2c3ccccc3CC2C)c(C)n1C (stereo not given),-,-,-,-,-,-,.,.
